PubChem BioAssay (NCI)
The panel holds about 83,000 compounds, 20% with a hit somewhere; the sample as a whole holds those more often.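 Note: values are percent growth. 100 is the growth of untreated cells, values between 100 and 0 indicate rising inhibition; between -100 and 0 indicates cell death.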 A number with no mark means an inactive call. Activity calls are given as the source filed them. The calls were made as follows: active = growth percent below 10; inactive = the rest.

Test system: CAKI-1 renal
Experiment: NCI-60 one-dose screen, 48 h (100 = growth as untreated, 0 = no growth, -100 = all killed)
Conditions: 10 µM unless noted

| Compound | growth |
| --- | --- |
| CCCCN1C=CCN(CCCC)C1 | 86% |
| Cc1nn(-c2ccccc2)c(Cl)c1/C=N\N=c1/sc2ccccc2n1C | 101% |
| COc1cc(CC(=O)n2ncc3ccc(N)cc32)cc(OC)c1OC | 85.9% |
| Cn1cc(-c2nc(-c3c[nH]c4c(Cl)nccc34)cs2)c2cc(Br)ccc21 | 92.4% |
| CCNc1nc2ccc(Nc3ccnc4cc(Cl)ccc34)cc2[nH]1 | 98.9% |
| Cc1ncc(C(=O)Nc2ccc(CN3CCN(C)CC3)c(C(F)(F)F)c2)cc1C#Cc1cnc(N)cc1C#N | -88.2% (active) |
| COc1cc(/C=C\c2cc(/C=C\c3ccc(O)c(OC)c3)n(C(=O)COc3ccccc3)n2)ccc1O | 24.2% |
| C[C@H](c1nc2ccc(N)cc2[nH]1)[C@H]1CC[C@H]2[C@@H]3CCC4=CC(=O)CC[C@]4(C)[C@H]3CC[C@]12C | 91.3% |
| CC(c1ccccc1)C(C(=O)c1ccccc1)c1ccccc1 (configuration not stated) | 89.2% |
| N#CC1=C(N)Oc2c(ccc3ccccc23)C1c1ccccc1Cl (configuration not stated) | 27.4% |
| N#CC(C(=O)/C(=N/NC(=O)c1ccccc1O)C(C#N)c1ccccc1)c1ccccc1 (configuration not stated) | 82.5% |
| C[C@@H](Nc1ncnc2ccc(-c3cnc(N)nc3)cc12)c1ccc(F)cc1 | 40.6% |
| Cc1cccc(C)c1N=c1oc2ccc(Cl)cc2nc1-c1ccccc1O | 90.4% |
| COc1cc(C2C3=C(COC3=O)N(CCO)c3cc4c(cc32)CCC4)cc(OC)c1OC (configuration not stated) | 28.7% |
| COc1cc2cc(Oc3cccc(NC(=O)Nc4cc(C(F)(F)F)cc(C(F)(F)F)c4)c3)c(C)nc2cc1OC | 6.4% (active) |
| Cc1cc(Cl)nc(N(CCNc2ccnc3cc(Cl)ccc23)Cc2ccccn2)n1 | 56.1% |
| COc1ccc(C(=O)c2cc(OC)c(OC)c(OC)c2)cc1O | 37.2% |
| N#C/C(=C\c1ccc([N+](=O)[O-])s1)c1nc2cc(Br)ccc2s1 | -2.73% (active) |
| Brc1ccc2[nH]cc(-c3cncn3CCc3ccccc3)c2c1 | 35.4% |

| Compound | growth |
| --- | --- |
| Cc1c(C)c([N+](=O)[O-])c(C)c([N+](=O)[O-])c1C | 99.3% |
| COc1ccc(C(=O)CC#N)cc1 | 127% |
| O=C(/C=C/c1c(-c2ccc(Cl)cc2)nn(-c2ccccc2)c1C(F)(F)F)c1ccc(Cl)cc1 | 90% |
| Cc1ccc(NS(=O)(=O)c2ccc(-c3cnc(C4CC4)o3)cc2)cc1C(F)(F)F | 42.7% |
| CC(C)c1ccc(Nc2ccc3c(OCCCN4CCN(C)CC4)cccc3n2)cc1 | 64.4% |
| CCN(c1ccccc1)S(=O)(=O)c1cc([N+](=O)[O-])ccc1Cl | 48.1% |
| C=C1C(=O)O[C@H]2[C@H]1CC/C(CNS(=O)(=O)c1cccc3ccccc13)=C\CC[C@@]1(C)O[C@@H]21 | 34.5% |
| COc1cc(C(=O)Nc2cc3c(cc2Oc2cc(C)cc(C)c2)C(=O)N(C)[C@@H](CC(=O)N(C)O)C(=O)N3)c(Br)c(OC)c1OC | -5.8% (active) |
| Cc1c2cc[nH]c(=O)c2c(C)c2c1[nH]c1cc(OCCN3CCN(C)CC3)ccc12 | 43.7% |
| Cn1cc(-c2csc(-c3c[nH]c4ccccc34)n2)c2ccnc(Cl)c21 | 66.1% |
| COc1ccc2nc(-c3ccc(-c4noc(-c5cc(OC)c(OC)c(OC)c5)n4)cc3)[nH]c2c1 | 96.5% |
| Cn1cc(-c2nc(-c3c[nH]c4c(Cl)nccc34)cs2)c2cc(F)ccc21 | 99.2% |
| O=C1NN(C(=O)c2ccccc2)C(c2ccc(Cl)c(Cl)c2)=C/C1=C\c1ccc([N+](=O)[O-])cc1 | 77.1% |
| COc1ccc(OC)c(CCn2cncc2-c2c[nH]c3ccccc23)c1 | 66.7% |
| N#Cc1c(-c2cccc([N+](=O)[O-])c2)nc(SCC(=O)c2ccc(Cl)cc2)[nH]c1=O | 88.8% |
| COC(=O)c1ccc2c(c1)[n+](=O)c(C(C)=O)c(C(F)(F)F)n2[O-] | -78.5% (active) |
| C#Cc1cccc(NC(=O)Nc2cccc(NC(=O)CCl)c2)c1 | 15.8% [8.25 µM] |
| Cc1nc2sccn2c1-c1cn2ccsc2n1 | 53.1% |
